# CHX counter: affects cycloheximide protein synthesis inhibition readout, counter-screen; cell reporter, cycloheximide protein synthesis inhibition counterscreen; max response, %; 300,000 compounds, 12% hits; in the data active = max response mostly above about 13%, no sharp cut-off; inactive = mostly below about 14%; also: read at 38.3 µM for the half of the compounds with a filed dose; 0% is about no effect
# Shiga toxin inh: Shiga toxin inhibition | Vero cells, Shiga toxin protein synthesis inhibition reporter | inhibition, % at 38.7 µM | 290,000 compounds, 9.2% hits | AID 2315; in the data active = inhibition mostly above about 28%, no sharp cut-off; inactive = mostly below about 43%; also: 0% is about no effect
# SARS PLpro yeast: blocks SARS-CoV papain-like protease in a yeast assay. Potency, µM (doses to about 32.9 µM), for the others: at the top dose activity, positive = growth rescue, most hits filed as activators. 330,000 compounds, 0.19% hits. S. cerevisiae expressing SARS-CoV PLpro, growth rescue; also: potency is read from the fitted curve at half-maximal effect; 0% is about no effect; nearly all actives have a fitted effect of over 55% in size
# NS1 inh: inhibitors of influenza NS1 protein function; Potency, µM (series often up to 46.1 µM), for inactives: top-dose activity, positive = more growth; 270,000 compounds, 0.4% hits; AID 2326; also: potency is read from the fitted curve at half-maximal effect; actives are rising curves; nearly all actives have a fitted effect of over 50% in size
#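 Compounds were scored for reversing the slow growth caused by influenza A NS1 in S. cerevisiae, measured by optical density at 600 nm. Assay medium contained 2% galactose at pH 6.0; NS1-free yeast of the same strain were the positive control.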
# Numbers without * were called inactive; ? = inconclusive; . = not tested or not shown. This is a sample that favours compounds with a hit; in the whole collection about 12% have one here. Unless noted, calls follow the shape of the full dose curve.
SMILES,CHX counter,Shiga toxin inh,SARS PLpro yeast,NS1 inh
CC1CC1C(=O)Nc1nc(-c2cccs2)c(-c2cccs2)s1 (stereo not drawn),18.7*,-40.6,-46.6%,-8.5%
CC1CCCC(NC(=O)Cn2cc(Br)ccc2=O)C1C (stereo not drawn),.,.,-1.7%,.
O=C(CSc1nc2sc3c(c2c(=O)n1-c1ccccc1)CCCC3)NCc1ccco1,-3.0,-11.7,4.9%,2.5%
NCCc1c[nH]c2ccc(O)cc12,41.7*,-13.2,.,.
COc1ccccc1CC(=O)Nc1ccc(C(=O)N2CCCCC2)cc1,2.4,18.9,-2.5%,-3.1%
CC(=O)Nc1nc(C)c(C(C)=O)s1,-1.0,-14.4,3.6%,-2.7%
COc1ccc(C(=S)Nc2ccc(N(C)C)cc2)cc1,37.1*,77.7*,-1.9%,-46.8%
CNC(=O)c1cc2cccc(OC)c2oc1=O,-0.3,-5.4,5.7%,4.2%
CC(=O)Nc1c(Nc2ccccc2)c2ccccc2oc1=O,-2.0,-5.8,1.2%,3.1%
CC1(C)OC(=O)C(=NNc2ccc(Cl)cc2)C(=O)O1,59.8*,63.0*,10.6%,-10.6%
c1coc(-c2nc(-c3ccco3)c(-c3ccco3)nc2-c2ccco2)c1,0.5,-2.4,7.1%,3.0%
CC1CCN(C2CC(=O)N(c3ccc(Br)cc3Br)C2=O)CC1 (stereo not drawn),-1.7,-1.3,-5.0%,-87.5%
COc1ccc(OC)c(C(c2nnnn2CC2CCCO2)N2CCN(C)CC2)c1 (stereo not drawn),-1.4,12.0,2.7%,-7.0%
CN(C)c1ccc(C2CC(=O)C=C(Nc3ccccc3N)C2)cc1 (stereo not drawn),40.3*,68.3*,-0.7%,-0.5%
COC(=O)[C@@H]1C[C@H]2CC[C@H](O)C[C@H]2N1Cc1ccc(C)s1,7.0,3.5,-2.3%,10.5%
CCc1ccc(CN(C)C(=O)c2ccc3c(c2)OCCO3)cc1,2.3,27.6,-1.9%,-30.8%
CCCCC/C=C\C/C=C\C/C=C\C/C=C\CCCC(=O)NCCc1ccc(O)c(O)c1,18.7,45.4,.,.
COc1nccnc1NS(=O)(=O)c1ccc(NCc2cc(Br)ccc2O)cc1,37.1*,57.1*,-1.9%,12.3%
CCOn1c(=O)c(-c2ccc(Br)cc2)[n+]([O-])c2ccccc21,8.8,22.1,2.3%,0.1%
COc1ccc(Cc2nnc(NC(=O)C3CCCO3)s2)cc1 (stereo not drawn),23.7*,48.6,8.0%,-0.4%
Cc1nc(NC(=O)c2cc3ccccc3o2)sc1C,37.3*,45.5,-10.5%,-5.1%
Cc1ccc(NC(=O)c2ccc(OC(F)(F)F)cc2)cc1S(=O)(=O)N(C)C,12.4*,8.5,-20.9%,-1.3%
Clc1ccccc1Cn1nc(-c2ccccc2)nc1-c1ccccc1,17.5*,12.9,-17.5%,-6.5%
O=C1CC(N(Cc2cccs2)C(=O)Nc2ccccc2)C(=O)N1c1ccc(Cl)cc1 (stereo not drawn),-5.6,-2.6,-10.2%,-4.6%
CCC(C)(C)NC(=O)Cc1ccc(Cl)cc1,24.6*,28.5,0.8%,5.7%
SMILES,CHX counter,Shiga toxin inh,SARS PLpro yeast,NS1 inh
COc1ccccc1OCc1cc(C(=O)N2CC3C[C@@H]4CC2C[C@H](C3)C4)no1,50.8*,75.6*,-3.0%,-1.3%
COc1cc(/C=N/NC(=O)C2=NNC(=O)C2C)ccc1O (stereo not drawn),27.4*,48.5,1.9%,?
Nc1nonc1-c1noc(CCCN2C(=O)c3ccccc3C2=O)n1,112.1*,98.4*,11.9%,7.6%
CNc1ncnc2c1ncn2[C@H]1C[C@H](OP(=O)(O)O)[C@@H](COP(=O)(O)O)O1,.,.,.,-0.7%
CCC(=O)N1N=C(c2ccc(Cl)cc2)CC1c1ccco1 (stereo not drawn),2.0,12.4,-0.3%,-1.5%
Oc1ccc(/C=N/Nc2nccnc2Cl)c(O)c1,49.1*,123.9*,3.16µM*,-99.3%
O=C(Nc1nccs1)c1ccc(COc2ccccc2Br)o1,41.2*,53.0*,-7.7%,-15.6%
Cc1nc(-c2noc(-c3ccccc3Cl)n2)c(C(F)(F)F)o1,60.6*,46.7*,-1.0%,-3.3%
O=C(Nc1ccc(F)cc1)NC1CCCCCCC1,61.4*,108.1*,-1.9%,-22.0%
Cc1ccc(/C=C2/C(=O)NC(=O)N(CC3CCCO3)C2=O)s1 (stereo not drawn),10.3,96.6*,8.3%,15.7%
Cc1cnn(-c2cc(Oc3ccccc3)ncn2)c1,51.8*,111.6*,-3.3%,-48.5%
O=C(c1ccc(Cl)s1)N1CCc2ccccc21,35.8*,81.6*,-6.2%,-19.6%
Cc1c(C(=O)Nc2cc(F)ccc2F)sc2nc3n(c(=O)c12)CCCCC3,36.3*,31.0,1.7%,0.8%
O=c1c(-c2ccc(Br)cc2)[n+]([O-])c2ccccc2n1OCc1ccccn1,0.4,22.8,1.1%,1.6%

# High-throughput results (PubChem BioAssay)
